Measured values published in PubChem BioAssay (NCATS).
Inconclusive results are not listed. Where a call stands in place of a potency, no number is given. Active and inactive are the calls of the source. The call rests on the fitted dose curve; in most records, active means well fitted curve in the direction sought with a large enough effect; inconclusive means small, poorly fitted or top-dose-only effect, or another doubt; inactive means no such curve, though single readings can be large; an effect the other way counts as inactive or inconclusive.

Assays:
[1] = molecular target: Nuclear receptor subfamily 1 group I member 3 (Homo sapiens) (UniProt Q14994); test: qHTS for Constitutive Androstane Receptor (CAR) Antagonist screened against the NCATS CANVASS Library (AID 1347372);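 further: cells stimulated with 50 nM CITCO agonist so inhibition reflects antagonism; series mostly up to about 46 µM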
In short: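 HepG2 cells stably carrying hCAR and a CYP2B6-2.2kb luciferase reporter were exposed to compounds plus 50 nM CITCO for 24hr at 37C. CAR activity was read by ONE-Glo luminescence, with viability measured first by CellTiter-Fluor.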

[2] = molecular target: Nuclear receptor subfamily 1 group I member 3 (Homo sapiens) (UniProt Q14994); test: qHTS for Constitutive Androstane Receptor (CAR) Agonist screened against the NCATS CANVASS Library (AID 1347373);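 further: every well also contained 1.5 µM PK11195 alongside the test compound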
In short: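 HepG2 cells stably expressing hCAR and a CYP2B6-2.2kb luciferase reporter were treated for 24hr at 37C with compounds (11-point qHTS) in the presence of 1.5uM PK11195. Reporter activation was read by ONE-Glo luminescence.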

[3] = qHTS for Hypoxia signaling pathway (HIF-1) antagonists against the NCATS CANVASS Library (AID 1347374); settings: HRE-bla ME-180 cells, HIF-1 beta-lactamase reporter, CoCl2; further: potency means the concentration at half of the fitted maximal effect; nearly all actives have a fitted effect of over 60% in size
In short: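 HRE-bla ME-180 cells (2,000/well, 0.5% dialyzed FBS) were pre-incubated 5 h, then given an 11-point compound series plus CoCl2 (60 uM solution as added) for 17 h at 37C. CCF4 β-lactamase read (ex 405, em 460/530 nm) after 2 h at RT.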

[4] = qHTS for Hypoxia signaling pathway (HIF-1) agonists against the NCATS CANVASS Library (AID 1347375)
In short: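 HRE-bla ME-180 cells (beta-lactamase reporter under hypoxia responsive element) in 0.5% dialyzed FBS medium, 5 h at 37C, then compound 17 h, 11-point qHTS series. CCF4-AM FRET substrate 2 h RT; 460/530 nm emission read.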

[5] = 10-beta competent E. coli microbial cell viability qHTS against the NCATS CANVASS Library (AID 1347376); further: series mostly up to about 46 µM
In short: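 10-beta competent E. coli (0.9 OD culture diluted to 0.2 OD) exposed to compounds in an 11-point qHTS series, incubated overnight at 37C, 5% CO2. Viability read as ATP by BacTiter-Glo luminescence after 20 min at room temperature.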

[6] = DH5-alpha competent E. coli microbial cell viability qHTS against the NCATS CANVASS Library (AID 1347377)
In short: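 DH5-alpha E. coli suspension (0.9 OD culture diluted to 0.2 OD) exposed to compounds in an 11-point series, overnight at 37C, 5% CO2. Viability read as ATP by BacTiter-Glo luminescence after 20 min at room temperature.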

[7] = qHTS for H2AX Agonists against the NCATS CANVASS Library (AID 1347378)
In short: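 CHO-K1 cells (1000/well, overnight at 37C) exposed to compounds at several concentrations for 3 hr at 37C, 0.76% DMSO final. Lysates read by TR-FRET (phospho-H2AX S139 Eu-cryptate antibody / H2AX-d2 antibody) after 24 hr at room temperature; 665/615 nm ratio.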

[8] = qHTS for Inflammasome Signaling Inhibitors: IL-1-beta AlphaLISA screen against the NCATS CANVASS Library (AID 1347379); settings: outcome: dose series up to 57.5 µM;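 further: human THP-1 cells primed with LPS then triggered with ATP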
In short: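 Human THP-1 cells were pretreated 1 hr at 37 °C with compounds (up to 57.5 uM final), then stimulated with LPS (250 ng/mL final) and ATP (1.25 mM final). Secreted IL-1B was read by AlphaLISA after 16 hr.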

[9] = Inflammasome Signaling qHTS Counterscreen: IL-1-beta AlphaLISA counterscreen against the NCATS CANVASS Library (AID 1347381);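 further: cell-free check with purified IL-1β in medium and no THP-1 cells; series mostly up to about 57 µM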
In short: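 To flag interference with the AlphaLISA read-out, a known amount of purified IL-1-beta (4 pg) replaced cell supernatant. Detection used anti-IL-1-beta acceptor beads, biotinylated antibody and streptavidin donor beads at room temperature.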

[10] = qHTS for Antimalaria activity screened against the NCATS CANVASS Library (AID 1347380);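 further: Plasmodium falciparum strain Dd2 asexual parasites grown in red blood cells; series mostly up to about 29 µM; nearly all actives have a fitted effect of over 40% in size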
In short: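 P. falciparum Dd2-infected RBCs (2.5% hematocrit final, 0.3% parasitemia) in Albumax II RPMI were exposed to compounds in an 11-point qHTS series for 72 h at 37C under 5% O2/5% CO2, then lysed with SYBR Green.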

Sequence of Nuclear receptor subfamily 1 group I member 3 (Homo sapiens) (Q14994 whole entry, looked up): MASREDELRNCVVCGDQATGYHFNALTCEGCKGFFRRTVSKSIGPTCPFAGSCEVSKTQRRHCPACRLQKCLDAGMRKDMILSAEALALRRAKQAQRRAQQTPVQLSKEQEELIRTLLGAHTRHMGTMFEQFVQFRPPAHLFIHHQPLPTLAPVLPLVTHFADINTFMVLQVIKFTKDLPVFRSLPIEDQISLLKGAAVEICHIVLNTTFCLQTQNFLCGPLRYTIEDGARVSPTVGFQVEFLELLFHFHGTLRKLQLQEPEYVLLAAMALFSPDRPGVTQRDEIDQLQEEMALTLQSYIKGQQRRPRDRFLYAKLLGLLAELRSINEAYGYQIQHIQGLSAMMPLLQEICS

Structure (SMILES)	outcome [1]	outcome [2]	Potency [3]	outcome [4]	outcome [5]	outcome [6]	outcome [7]	outcome [8]	outcome [9]	outcome [10]
O=C(O)C(O)Cc1ccc(O)c(O)c1 (stereo not given)	inactive	inactive	8.38 µM (active)	inactive	inactive	inactive	inactive	inactive	inactive	
COC(=O)[C@@H]1[C@H]2C[C@H]3c4[nH]c5ccccc5c4CCN3C[C@@H]2CC[C@@H]1O	inactive	inactive			inactive	inactive	inactive	inactive	inactive	inactive
O=c1cc(-c2ccccc2)oc2cc(O)c(O)c(O)c12	inactive	inactive		inactive	inactive		inactive	inactive	inactive	inactive
